# Source: the supplement of paper PMC4466140
# Assays:
# Assay in all cases: SPOT peptide array binding signal intensity (averaged, normalized) (arbitrary units (background-subtracted, floor 0; scale differs between SH3 domains)); higher = stronger binding of the SH3 domain to the peptide
# AgAbp1 = molecular target: AgAbp1
# Method in brief: (§1)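 Detection of bound protein relied on anti-GST antibody, an HRP anti-mouse secondary and luminol, with imaging and quantification in Genespotter. The bound protein was GST-fused SH3 domains from four yeast species, incubated at 10 μg/ml overnight at 4°C in TBS-based blocking buffer on cellulose membranes carrying synthetic 15-mer peptides with cysteines replaced by serines. Binding signal is normalized, background-subtracted spot intensity averaged over replicates, in arbitrary units that differ between domains.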
# AgBbc1 = molecular target: AgBbc1
# Method in brief: as §1
# AgBem1-D1 = molecular target: AgBem1-D1
# Method in brief: as §1
# AgBzz1-D1 = molecular target: AgBzz1-D1
# Method in brief: as §1
# AgBzz1-D2 = molecular target: AgBzz1-D2
# Method in brief: as §1
# AgCyk3 = molecular target: AgCyk3
# Method in brief: as §1
# AgFus1 = molecular target: AgFus1
# Method in brief: as §1
# AgHof1 = molecular target: AgHof1
# Method in brief: as §1
# AgHse1 = molecular target: AgHse1
# Method in brief: as §1
# AgLsb1 = molecular target: AgLsb1
# Method in brief: as §1
# AgLsb4 = molecular target: AgLsb4
# Method in brief: as §1
# AgMyo5 = molecular target: AgMyo5
# Method in brief: as §1
# AgNbp2 = molecular target: AgNbp2
# Method in brief: as §1
# AgRvs167 = molecular target: AgRvs167
# Method in brief: as §1
# AgSho1 = molecular target: AgSho1
# Method in brief: as §1
# AgSla1-D1-D2 = molecular target: AgSla1-D1-D2
# Method in brief: as §1
# AgSla1-D3 = molecular target: AgSla1-D3
# Method in brief: as §1
# CaAbp1-D1 = molecular target: CaAbp1-D1
# Method in brief: as §1
# CaAbp1-D2 = molecular target: CaAbp1-D2
# Method in brief: as §1
# CaBbc1 = molecular target: CaBbc1
# Method in brief: as §1
# CaBem1-D1 = molecular target: CaBem1-D1
# Method in brief: as §1
# CaBzz1-D1 = molecular target: CaBzz1-D1
# Method in brief: as §1
# CaBzz1-D2 = molecular target: CaBzz1-D2
# Method in brief: as §1
# CaCyk3 = molecular target: CaCyk3
# Method in brief: as §1
# CaFus1 = molecular target: CaFus1
# Method in brief: as §1
# CaHof1 = molecular target: CaHof1
# Method in brief: as §1
# CaHse1 = molecular target: CaHse1
# Method in brief: as §1
# CaLsb1 = molecular target: CaLsb1
# Method in brief: as §1
# CaLsb4 = molecular target: CaLsb4
# Method in brief: as §1
# CaMyo5 = molecular target: CaMyo5
# Method in brief: as §1
# CaNbp2 = molecular target: CaNbp2
# Method in brief: as §1
# CaRvs167 = molecular target: CaRvs167
# Method in brief: as §1
# CaRvs167-3 = molecular target: CaRvs167-3
# Method in brief: as §1
# CaSho1 = molecular target: CaSho1
# Method in brief: as §1
# CaSla1-D1-D2 = molecular target: CaSla1-D1-D2
# Method in brief: as §1
# CaSla1-D3 = molecular target: CaSla1-D3
# Method in brief: as §1
# ScAbp1 = molecular target: ScAbp1
# Method in brief: as §1
# ScBbc1 = molecular target: ScBbc1
# Method in brief: as §1
# ScBem1-D1 = molecular target: ScBem1-D1
# Method in brief: as §1
# ScBzz1-D1 = molecular target: ScBzz1-D1
# Method in brief: as §1
# ScBzz1-D2 = molecular target: ScBzz1-D2
# Method in brief: as §1
# ScCyk3 = molecular target: ScCyk3
# Method in brief: as §1
# ScFus1 = molecular target: ScFus1
# Method in brief: as §1
# ScHof1 = molecular target: ScHof1
# Method in brief: as §1
# ScHse1 = molecular target: ScHse1
# Method in brief: as §1
# ScLsb1 = molecular target: ScLsb1
# Method in brief: as §1
# ScLsb2 = molecular target: ScLsb2
# Method in brief: as §1
# ScLsb3 = molecular target: ScLsb3
# Method in brief: as §1
# ScLsb4 = molecular target: ScLsb4
# Method in brief: as §1
# ScMyo3 = molecular target: ScMyo3
# Method in brief: as §1
# ScMyo5 = molecular target: ScMyo5
# Method in brief: as §1
# ScNbp2 = molecular target: ScNbp2
# Method in brief: as §1
# ScPex13 = molecular target: ScPex13
# Method in brief: as §1
# ScRvs167 = molecular target: ScRvs167
# Method in brief: as §1
# ScSho1 = molecular target: ScSho1
# Method in brief: as §1
# ScSla1-D1-D2 = molecular target: ScSla1-D1-D2
# Method in brief: as §1
# ScSla1-D3 = molecular target: ScSla1-D3
# Method in brief: as §1
# SpAbp1-D1 = molecular target: SpAbp1-D1
# Method in brief: as §1
# SpBbc1 = molecular target: SpBbc1
# Method in brief: as §1
# SpBzz1-D1 = molecular target: SpBzz1-D1
# Method in brief: as §1
# SpBzz1-D2 = molecular target: SpBzz1-D2
# Method in brief: as §1
# SpCyk3 = molecular target: SpCyk3
# Method in brief: as §1
# SpHof1 = molecular target: SpHof1
# Method in brief: as §1
# SpHof1-2 = molecular target: SpHof1-2
# Method in brief: as §1
# SpHof1-3 = molecular target: SpHof1-3
# Method in brief: as §1
# SpHse1 = molecular target: SpHse1
# Method in brief: as §1
# SpLsb1 = molecular target: SpLsb1
# Method in brief: as §1
# SpLsb4 = molecular target: SpLsb4
# Method in brief: as §1
# SpMyo1 = molecular target: SpMyo1
# Method in brief: as §1
# SpNbp2 = molecular target: SpNbp2
# Method in brief: as §1
# SpPex13 = molecular target: SpPex13
# Method in brief: as §1
# SpRvs167 = molecular target: SpRvs167
# Method in brief: as §1
# SpSla1-D1-D2 = molecular target: SpSla1-D1-D2
# Method in brief: as §1
# SpSla1-D3 = molecular target: SpSla1-D3
# Method in brief: as §1
binder,measurement,setting,value
MARRRLPDRPPNGIG,SPOT peptide array binding signal intensity,AgAbp1,546
same,SPOT peptide array binding signal intensity,AgBbc1,428
same,SPOT peptide array binding signal intensity,AgBem1-D1,143
same,SPOT peptide array binding signal intensity,AgBzz1-D1,55
same,SPOT peptide array binding signal intensity,AgBzz1-D2,95
same,SPOT peptide array binding signal intensity,AgCyk3,16
same,SPOT peptide array binding signal intensity,AgFus1,148
same,SPOT peptide array binding signal intensity,AgHof1,112
same,SPOT peptide array binding signal intensity,AgHse1,216
same,SPOT peptide array binding signal intensity,AgLsb1,158
same,SPOT peptide array binding signal intensity,AgLsb4,2490
same,SPOT peptide array binding signal intensity,AgMyo5,≤ 0
same,SPOT peptide array binding signal intensity,AgNbp2,410
same,SPOT peptide array binding signal intensity,AgRvs167,487
same,SPOT peptide array binding signal intensity,AgSho1,636
same,SPOT peptide array binding signal intensity,AgSla1-D1-D2,179
same,SPOT peptide array binding signal intensity,AgSla1-D3,16.5
same,SPOT peptide array binding signal intensity,CaAbp1-D1,1170
same,SPOT peptide array binding signal intensity,CaAbp1-D2,788
same,SPOT peptide array binding signal intensity,CaBbc1,1100
same,SPOT peptide array binding signal intensity,CaBem1-D1,184
same,SPOT peptide array binding signal intensity,CaBzz1-D1,308
same,SPOT peptide array binding signal intensity,CaBzz1-D2,102
same,SPOT peptide array binding signal intensity,CaCyk3,290
same,SPOT peptide array binding signal intensity,CaFus1,280
same,SPOT peptide array binding signal intensity,CaHof1,5.25
same,SPOT peptide array binding signal intensity,CaHse1,89
same,SPOT peptide array binding signal intensity,CaLsb1,6.75
same,SPOT peptide array binding signal intensity,CaLsb4,2570
same,SPOT peptide array binding signal intensity,CaMyo5,22.5
same,SPOT peptide array binding signal intensity,CaNbp2,1660
same,SPOT peptide array binding signal intensity,CaRvs167,923
same,SPOT peptide array binding signal intensity,CaRvs167-3,25.5
same,SPOT peptide array binding signal intensity,CaSho1,794
same,SPOT peptide array binding signal intensity,CaSla1-D1-D2,1100
same,SPOT peptide array binding signal intensity,CaSla1-D3,138
same,SPOT peptide array binding signal intensity,ScAbp1,135
same,SPOT peptide array binding signal intensity,ScBbc1,126
same,SPOT peptide array binding signal intensity,ScBem1-D1,7
same,SPOT peptide array binding signal intensity,ScBzz1-D1,29
same,SPOT peptide array binding signal intensity,ScBzz1-D2,33
same,SPOT peptide array binding signal intensity,ScCyk3,22.5
same,SPOT peptide array binding signal intensity,ScFus1,61
same,SPOT peptide array binding signal intensity,ScHof1,53.2
same,SPOT peptide array binding signal intensity,ScHse1,241
same,SPOT peptide array binding signal intensity,ScLsb1,434
same,SPOT peptide array binding signal intensity,ScLsb2,176
same,SPOT peptide array binding signal intensity,ScLsb3,3700
same,SPOT peptide array binding signal intensity,ScLsb4,1540
same,SPOT peptide array binding signal intensity,ScMyo3,7
same,SPOT peptide array binding signal intensity,ScMyo5,≤ 0
same,SPOT peptide array binding signal intensity,ScNbp2,523
same,SPOT peptide array binding signal intensity,ScPex13,438
same,SPOT peptide array binding signal intensity,ScRvs167,2820
same,SPOT peptide array binding signal intensity,ScSho1,1560
same,SPOT peptide array binding signal intensity,ScSla1-D1-D2,1290
same,SPOT peptide array binding signal intensity,ScSla1-D3,100
same,SPOT peptide array binding signal intensity,SpAbp1-D1,1340
same,SPOT peptide array binding signal intensity,SpBbc1,43.8
same,SPOT peptide array binding signal intensity,SpBzz1-D1,450
same,SPOT peptide array binding signal intensity,SpBzz1-D2,9
same,SPOT peptide array binding signal intensity,SpCyk3,221
same,SPOT peptide array binding signal intensity,SpHof1,1210
same,SPOT peptide array binding signal intensity,SpHof1-2,1530
same,SPOT peptide array binding signal intensity,SpHof1-3,3040
same,SPOT peptide array binding signal intensity,SpHse1,104
same,SPOT peptide array binding signal intensity,SpLsb1,178
same,SPOT peptide array binding signal intensity,SpLsb4,5420
same,SPOT peptide array binding signal intensity,SpMyo1,52.8
same,SPOT peptide array binding signal intensity,SpNbp2,144
same,SPOT peptide array binding signal intensity,SpPex13,123
same,SPOT peptide array binding signal intensity,SpRvs167,1670
same,SPOT peptide array binding signal intensity,SpSla1-D1-D2,393
same,SPOT peptide array binding signal intensity,SpSla1-D3,23
